# Screening results deposited in PubChem BioAssay by several laboratories.
# MCL1 BIM primary: disrupts human MCL1 binding to BIM-BH3 peptide. Q07820. 320,000 compounds, 0.68% hits. inhibition, % at 10.9 µM. GST-MCL1 / FITC-Bim-BH3 fluorescence polarization. AID 2057;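 active means inhibition above the mean inhibition of all tested compounds plus 3 SD, set per campaign, cut at about 40% in these data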;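 further: 0% = DMSO wells and 100% = unlabeled Bim-BH3 peptide control; higher means more loss of mP so more displacement of Bim peptide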
# GLD-1 TGE inh: GLD-1-TGE RNA interaction inhibition (C. elegans). purified GLD-1 + fluorescein TGE RNA, fluorescence polarization. inhibition, % at 5.96 µM. AID 2280. 320,000 compounds, 0.44% hits;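 active means percent inhibition above a per-plate cutoff, the plate mean of test compounds plus 3 SD, cut at about 30% in these data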;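 further: 0% = DMSO wells with GLD-1 and probe and 100% = wells lacking GLD-1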
# E coli Lon inh: inhibits E. coli Lon protease; purified E. coli Lon protease, fluorescence polarization; inhibition, % at 7.94 µM; 360,000 compounds, 0.42% hits; in the data active means inhibition above about 13%, passing the limit was not always enough;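 further: 0% = enzyme with probe and DMSO and 100% = no enzyme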
# BCLXL inh: blocks human Bcl-xL binding to Bim BH3 peptide; inhibition, % at 10.9 µM; 320,000 compounds, 0.7% hits; Q07817; GST-Bcl-xL / FITC-Bim BH3 peptide fluorescence polarization; AID 2129;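 active means inhibition above the mean of all tested compounds plus 3 SD, cutoff set per campaign, cut at about 30% in these data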;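 further: 0% = DMSO wells and 100% = unlabeled Bim-BH3 peptide competitor; inhibitors lower millipolarization by displacing the labeled peptide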
# MEX-5 binding: C. elegans MEX-5 TCR-2 RNA binding activity | Q9XUB2 | MEX-5/FITC-TCR2 RNA binding, fluorescence polarization; stronger effect = lower value | activity score (negative = inhibition of binding), % at 10 µM | 300,000 compounds, 0.38% hits | AID 1832;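 active means inhibition past about -25% in most replicates, and total fluorescence under double the plate's negative control median, limit read from the data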;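 further: 0% = DMSO and -100% = 5 µM competing unlabeled TCR2 RNA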
# Bcl-xL conf: Bcl-xL (human) inhibition, MCL1 counter-screen confirmation; GST-Bcl-xL / FITC-Bim BH3 peptide FP binding; 1,700 compounds, 54% hits; inhibition, % at 10.9 µM; shares compounds with MCL1 BIM primary;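 active means inhibition above a cutoff equal to the mean inhibition of all tested compounds plus 3 SD, cut at about 30% in these data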;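 further: 0% = DMSO wells and 100% = unlabeled Bim BH3 control peptide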
# MCL1 inh confirm: confirmation of human MCL1 and BIM-BH3 interaction inhibitors | shares compounds with MCL1 BIM primary | inhibition, % at 10.9 µM | 1,700 compounds, 61% hits | GST-MCL1 / FITC-Bim-BH3 fluorescence polarization;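 active means inhibition above the average of all tested compounds plus 3 SD, cut at about 40% in these data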;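 further: 0% = DMSO wells and 100% = unlabeled Bim-BH3 control peptide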
# GLD1 RNA confirm: confirmation of C. elegans GLD-1 TGE RNA binding inhibitors; 550 compounds, 10% hits; inhibition, % at 5.96 µM; GLD-1/FL-TGE RNA fluorescence polarization, biochemical; shares compounds with GLD-1 TGE inh;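 active means average inhibition across triplicates above the hit cutoff set in the primary screen, cut at about 32% in these data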;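 further: 0% = GLD-1 with RNA probe and DMSO and 100% = wells lacking GLD-1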
# Starred values were filed as active, the others as inactive; . = no result given. Compounds with a hit are over-represented: about 1.4% of the library has one in this group of screens.
SMILES,MCL1 BIM primary,GLD-1 TGE inh,E coli Lon inh,BCLXL inh,MEX-5 binding,Bcl-xL conf,MCL1 inh confirm,GLD1 RNA confirm
COc1ccc(NC(=O)Nc2cccc(C(F)(F)F)c2)cn1,-1.2,21.5,-3.6,8.9,-1.4,.,.,.
Cc1nc(SCC(=O)Nc2c(C)n(C)n(-c3ccccc3)c2=O)[nH]c(=O)c1Cc1ccccc1,70.7*,47.4*,-20.8,55.2*,1.9,10.9,4.7,7.4
CC(C)[C@H](NC(=O)C1CC(=O)N(c2ccc3c(c2)OCO3)C1)C(=O)NC1CCCC1 (some centres not stated),54.4*,42.9*,12.2,55.3*,-16.8,36.8*,64.9*,20.2
N#Cc1ccsc1NC(=O)CN1C(=O)NC2(CCCC2)C1=O,70.8*,53.9*,16.3,65.5*,-6.5,59.2*,94.2*,5.8
COc1ccccc1N1CCN(C2CCCN(C(=O)CN3CCCCC3=O)C2)CC1 (configuration not stated),-7.2,-0.2,-13.0,-5.4,-2.8,.,.,.
Cn1c(-c2ccc([N+](=O)[O-])cc2)nc2ccccc21,-5.2,5.8,4.9,3.1,0.8,.,.,.
Cc1ccc(-c2cc(-c3ccco3)c(C#N)c(=O)[nH]2)cc1,96.2*,50.2*,21.1,78.7*,-40.1*,26.1,53.1*,-13.8
COC(=O)c1c(NC(=O)CSc2ncn[nH]2)sc(C)c1C,70.8*,32.2*,-16.1,56.2*,-0.8,1.2,6.2,-8.6
O=c1[nH]c(Nc2ccccn2)cc2ccccc12,7.6,8.1,-9.8,11.9,-9.2,.,.,.
CC1CN(C(=S)Nc2ccc(SC(F)F)cc2)CC(C)O1 (configuration not stated),6.2,3.4,8.1,-0.1,2.2,.,.,.
CC1Cc2nc(SCC(=O)Nc3nc4ccccc4s3)n(C)c(=O)c2S1 (configuration not stated),12.5,3.2,-7.7,8.8,1.4,.,.,.
Cn1cccc1/C=C(/C#N)C(N)=S,15.0,-9.2,0.3,5.3,-2.1,.,.,.
COc1ccc2c(c1)OC[C@H]1[C@H]2N2C(=O)[C@H](C)NC(=O)[C@@]2(C)[C@H]1c1ccccc1,5.9,-1.1,-0.8,6.6,.,.,.,.
O=c1[nH]c(Nc2ccc(F)cc2)cc2ccccc12,66.3*,66.1*,-10.0,54.3*,-14.7,11.8,12.6,7.9
O=C(NCCn1cccn1)C1CCC(=O)N(CCc2ccccc2)C1 (configuration not stated),7.1,5.6,0.1,-2.4,2.3,.,.,.
CCOC(=O)C1=C(C)OC(N)=C(C#N)C1c1cc2c(cc1[N+](=O)[O-])OCO2 (configuration not stated),44.3*,38.0*,2.1,36.5*,-2.5,48.6*,72.8*,6.8
Cc1csc(SCc2c(C(=O)O)oc3ccccc23)n1,125.0*,62.1*,-5.6,106.7*,0.7,5.8,3.9,-2.1
Cc1cc2cc(CNC(=O)c3ccc(Br)o3)ccc2[nH]1,68.9*,41.3*,9.4,54.6*,-1.8,56.7*,74.6*,5.0
Cc1cccc(C)c1NC(=S)N(Cc1ccccc1)Cc1cccnc1,2.5,-2.9,6.0,0.3,2.1,.,.,.
O=c1cc(-c2ccccc2Cl)oc2cccc(O)c12,6.3,4.1,0.0,7.5,0.6,.,.,.
Cc1cc2cc(CNC(=O)c3ccc4c(c3)OCO4)ccc2[nH]1,53.5*,33.5*,18.8,37.2*,-1.6,18.7,9.1,-0.1
CCOC(=O)/C(C#N)=C/c1c(N2CCCCCC2)nc2ccccn2c1=O,-4.3,-8.6,-11.9,-2.2,-1.4,.,.,.
O=c1[nH]c2cc3c(cc2cc1CN(Cc1nnnn1CC1CCCO1)C1CCCCC1)OCO3 (configuration not stated),84.9*,43.2*,23.7,76.7*,-6.3,45.1*,67.9*,-2.4
CNc1nc2cc([N+](=O)[O-])c([N+](=O)[O-])cc2nc1NC,98.2*,98.3*,2.1,89.6*,2.5,11.6,6.6,8.0
